Screening data (PubChem)
Lamin A splicing – modulators of lamin A splicing | HeLa LMNA splicing GFP/RFP minigene ratio, 48 h | Potency, µM (titrated, usually from 46.1 µM), without a hit: at the top dose ratio change, negative = inhibition, usual class: inhibitors | 0.01% of 200,000 active | AID 1487; active = well fitted inhibition curve with a large enough effect in the signal ratio, with a control signal flat, not every such curve was filed as active; inconclusive = small, poorly fitted or top-dose-only effect, or effect the other way, or a change in a side signal; the % refers to the signal ratio
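Read-out is the ratio of GFP to DsRed2 object intensity, acquired by 488 nm laser-scanning cytometry on HeLa lamin A-EGFP minigene reporter cells. Compound incubation 48 hrs at 37 °C in Opti-MEM with 2% FBS; DMSO 0.5% final.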
aGlu spleen mod – inhibits or activates alpha-glucosidase in human spleen homogenate; P10253; human spleen homogenate, 4-MU-alpha-glucoside fluorescence; Potency, µM (highest dose often 79.9 µM), for inactives: at the top dose activity change, negative = inhibition, hits mostly inhibitors; 0.006% of 240,000 active;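 also: 0% = enzyme with vehicle and -100% = no enzyme basal signal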
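AC50 values come from Hill-equation fits of concentration-response data, normalized to no-enzyme and full-activity controls. Enzyme source: 1 ug human spleen homogenate; 1 mM fluorogenic 4-MU glucoside, pH 5.0 citrate buffer, 37 C, 40 min.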
GAA glycogen mod – inhibitors or activators of human alpha-glucosidase glycogen cleavage; recombinant GAA, glycogen substrate, Amplex Red glucose oxidase fluorescence; 0.38% of 300,000 active; Potency, µM (top dose mostly 76.4 µM), for the others: at the top dose activity change, negative = inhibition, usual class: inhibitors; P10253;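 also: 0% = full enzyme reaction and -100% = no-enzyme basal signal; the screen sought inhibitors and activators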
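Recombinant enzyme (4 nM final) with compounds titrated up to 77 uM and bovine liver glycogen (30 ug) in citrate pH 5.0, 0.01% Tween-20, 37 C 40 min. Released glucose detected by Amplex Red/glucose oxidase (Ex 573/Em 610); AC50 from Hill fits.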
KinaseGlo FLuc – counter-screen: inhibitors of Kinase-Glo firefly luciferase; 0.28% of 200,000 active; Potency, µM (series often up to 38.3 µM), for inactives: top-dose activity change, negative = inhibition, usual class: inhibitors; Kinase-Glo luciferase, ATP luminescence, 8 min; Q27757; also: nearly all actives have a fitted effect of over 60% in size
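Kinase-Glo luciferase light output from ATP and luciferin was measured with 10 uM ATP, within the enzyme's linear range. Buffer: 50 mM imidazole pH 7.2, 50 mM KCl, 7 mM MgCl2, 0.01% Tween 20, 0.05% BSA; luminescence read after 8 min at ambient temperature.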
GAA inhib – blocks human lysosomal alpha-glucosidase; purified human GAA, 4-MU-alpha-glucoside fluorescence; P10253; 0.005% of 200,000 active; Potency, µM (highest dose often 76.9 µM), without a hit: at the highest dose activity change, negative = inhibition, hits mostly inhibitors;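 also: plate controls were uninhibited enzyme wells for no effect and no-enzyme background for full effect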
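AC50 values come from Hill fits of compound titrations (up to 77 uM) against 4 nM human enzyme. Substrate 4-methylumbelliferyl-alpha-D-pyranoside at 400 uM, pH 5.0 citrate buffer, 20 min room temperature; fluorescence Ex 365/Em 440 after alkaline stop.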
N370S GC mod – N370S glucocerebrosidase modulation, Gaucher chaperone candidate; N370S GC spleen homogenate, 4MU-glucoside fluorescence; Potency, µM (titrated, usually from 59.4 µM), for the others: at the highest dose activity change, negative = inhibition, actives largely listed as inhibitors; 0.092% of 330,000 active;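 also: 0% = full enzyme activity and -100% = no enzyme basal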
* = called active by the depositor; ! = not confirmed by another sample; [ ] = another dose, or the depositor's remark. The list is not random: actives were taken first. Their share in the collection is about 0.52%. Unless noted, calls follow the shape of the dose curve; as a rule, active = well fitted curve in the direction sought with a large enough effect; inconclusive = small, poorly fitted or top-dose-only effect, or another doubt; inactive = no such curve, though single readings can be large; an effect the other way counts as inactive or inconclusive. Unless noted, % is scaled to controls: 0 for no effect and ±100 for the full control effect; potency is read from the fitted curve at half-maximal effect.

Screening Nc1nc2ccccc2n1C(=O)c1ccccc1 returned aGlu spleen mod -5%, GAA glycogen mod -4%, KinaseGlo FLuc 11µM*, GAA inhib 2% and N370S GC mod 11%.
For C=CCNC(=O)N1CCc2nc(CCCC)c3c(c2C1)CO[C@@H](C)C3 the results were Lamin A splicing 4%[9.22 µM], aGlu spleen mod 6%[17.4 µM], KinaseGlo FLuc 1%[7.66 µM] and N370S GC mod -11%[12.8 µM].
Screening CC(=O)Nc1ccc(S(=O)(=O)NC2=C(N3CCN(c4ccc(F)cc4)CC3)C(=O)c3ccccc3C2=O)cc1 returned Lamin A splicing 11µM*, aGlu spleen mod 8%, GAA glycogen mod inconclusive, KinaseGlo FLuc -18%, GAA inhib -4% and N370S GC mod 4%.
Screening CCOC(=O)Cc1csc(Nc2c(C)n(C)n(-c3ccccc3)c2=O)n1 returned Lamin A splicing 1%, aGlu spleen mod -1%, GAA glycogen mod 10µM*, KinaseGlo FLuc 7%, GAA inhib -1% and N370S GC mod 6%.
O=C(/C=C/Nc1cccc(F)c1)c1ccco1 was read as Lamin A splicing 13%, aGlu spleen mod -6%, GAA glycogen mod 5%, KinaseGlo FLuc -24%, GAA inhib -14% and N370S GC mod -1%.
For c1ccc(CNc2nc(-c3cccs3)nc3ccccc23)nc1 the results were Lamin A splicing inconclusive, aGlu spleen mod -3%, GAA glycogen mod 4%, KinaseGlo FLuc 3%, GAA inhib 4% and N370S GC mod -29%.
`COc1ccc(COC(=O)C2=C(C)NC(=O)NC2c2cccc(OC)c2OC)cc1` (stereo unspecified) gave GAA glycogen mod 40µM* and N370S GC mod -6%.
`Cc1ccc(NC(=O)CCS(=O)(=O)c2ccc3c(c2)NC(=O)C(C)S3)cc1Cl` (stereo unspecified) gave N370S GC mod 7.9µM*.
O=CN1CCN(C[C@H](O)CN2CCCCC2)CC1 was read as KinaseGlo FLuc 0%[7.66 µM].
`Cc1cc(C)cc(N(CC(=O)Nc2ccc(Br)cc2)S(=O)(=O)c2c(C)[nH]c(=O)[nH]c2=O)c1` gave N370S GC mod 1.6µM*.
Cc1ccc(Nc2cc(C)nc(NCc3ccccc3)n2)cc1 was read as Lamin A splicing inconclusive, aGlu spleen mod -8%, GAA glycogen mod -3%, KinaseGlo FLuc -2%, GAA inhib -5% and N370S GC mod 4%.
For Cc1ccccc1-c1cc(NCc2ccccc2)ncn1 the results were Lamin A splicing inconclusive, aGlu spleen mod 5% and N370S GC mod -26%.
For COC(=O)c1c(C)sc(-c2c(-c3ccc4c(c3)OCCO4)[nH]c3[nH]c(=O)[nH]c(=O)c23)c1O the results were Lamin A splicing 17%[46 µM] and GAA glycogen mod 25µM*.
For CC(C)c1ccc(NC(=O)CN(C)S(=O)(=O)c2ccc3c(c2)n(C)c(=O)c(=O)n3C)cc1 the results were GAA glycogen mod 13%[76.3 µM].
For Clc1ccc(-c2nc3ccccn3c2CN2CCOCC2)cc1 the results were Lamin A splicing -11%, aGlu spleen mod -8%, GAA glycogen mod 0%, KinaseGlo FLuc -1%, GAA inhib inconclusive and N370S GC mod -11%.
For CCOC(=O)c1sc2nc3n(c(=O)c2c1C)CCC(C)CC3 (stereo unspecified) the results were Lamin A splicing 8%, aGlu spleen mod 3%, GAA glycogen mod 0%, KinaseGlo FLuc 2%, GAA inhib -12% and N370S GC mod 14%.
`Oc1ccc(/C=N/NC(=S)NCC2CCCO2)cc1` (stereo unspecified) gave Lamin A splicing 11%, aGlu spleen mod -11%, GAA glycogen mod 32µM*, KinaseGlo FLuc 17% and GAA inhib -2%.
For CCC(=Nc1ccccc1O)C1=C(O)CC(c2ccccc2)CC1=O (stereo unspecified) the results were aGlu spleen mod -4%, GAA glycogen mod 13µM* and N370S GC mod -21%.
Cc1ccc(C(=O)N2c3ccccc3CC2C)o1 (stereo unspecified) was read as Lamin A splicing inconclusive, aGlu spleen mod 8%, GAA glycogen mod -5%, KinaseGlo FLuc 11µM*, GAA inhib 2% and N370S GC mod inconclusive.
CCCN(C(=O)CCc1nc(-c2ccc(C)cc2)no1)c1ccc(OCC)cc1 was read as GAA glycogen mod 10%[76.3 µM].
`Cc1ccc(O)c(Nc2c3ccccc3nc3ccccc23)c1` gave GAA glycogen mod 11µM* and N370S GC mod inconclusive.
For O=C(N=c1nc2ccccn2s1)c1ccccc1 the results were Lamin A splicing -4%, aGlu spleen mod -1%, GAA glycogen mod inconclusive, KinaseGlo FLuc 2.5µM*, GAA inhib -3% and N370S GC mod -2%.
Screening C(=Nc1cccc2c(N=Cc3ccco3)cccc12)c1ccco1 returned aGlu spleen mod 7%, GAA glycogen mod 14µM*, KinaseGlo FLuc -3%, GAA inhib 2% and N370S GC mod -7%.
Screening Cc1ccc(CNc2nc3c([nH]2)c(=O)n(C)c(=O)n3C)cc1 returned Lamin A splicing 3%, aGlu spleen mod -6%, GAA glycogen mod 4%, KinaseGlo FLuc -4%, GAA inhib -3% and N370S GC mod -2%.
`COc1cc(Cl)c(C)cc1NC(=O)c1c(C)oc2nc(C)nc(N3CCCC3)c12` gave Lamin A splicing -5%[46 µM].
For CC12CC[C@@H]3c4ccc(OP(=O)(O)O)cc4CCC3C1CCC2=O (stereo partly specified) the results were KinaseGlo FLuc -3%[7.66 µM].
`CN1C(=O)Cc2cc(S(=O)(=O)NCc3ccccc3Cl)ccc21` gave Lamin A splicing inconclusive and GAA glycogen mod -6%[76.3 µM].
Screening Cc1cccc(CN2C(=O)c3ccccc3Sc3ccc(C(=O)NCCN4CCOCC4)cc32)c1 returned Lamin A splicing 3%[9.22 µM], aGlu spleen mod 1%, GAA glycogen mod -8%, KinaseGlo FLuc -8%, GAA inhib -7% and N370S GC mod 14µM*.
Screening CCN(CC)c1ccc(NC(=S)NC(=O)c2cccs2)cc1 returned Lamin A splicing inconclusive, aGlu spleen mod 5%, GAA glycogen mod 14µM*, KinaseGlo FLuc 3%, GAA inhib 7% and N370S GC mod inconclusive.
